{"source": "PubChem BioAssay (NCATS)", "note": "Records with an inconclusive call do not appear. Activity calls are given as the source filed them. Calls come from the whole dose curve; as a rule, active = well fitted activation curve with a large enough effect; inconclusive = small, poorly fitted or top-dose-only effect; inactive = no such curve, though single readings can be large or run the other way.", "data": [{"assay": "qHTS for Activators of Parkin Expression: LOPAC Validation Assay (FLuc Reporter) (AID 720573)", "conditions": "Cell line, PRKN promoter firefly luciferase reporter, vehicle wells = 0, positive control = 100%; series mostly up to 46.1 µM", "excerpt": "Parkin is an E3 ubiquitin ligase localized in the cytosol of cells expressed in many tissues, including brain, skeletal muscle, heart and liver tissues. One hour after stress induction by mitochondrial uncouplers (which mimic mitochondria damage by decreasing the mitochondrial inner membrane electrochemical gradient that is used to produce ATP), Parkin translocates from the cytosol to mitochondria in many cultured cell types, including neurons and HeLa cells. Administration of other mitochondrial poisons, such as Paraquat and azide in cells lacking mitochondrial DNA (mtDNA), induces Parkin translocation to mitochondria. […] It was proposed that Parkin (together with Pink1) mediates a mitochondrial quality control pathway to maintain organelle population fidelity by removing damaged mitochondria. Understanding the normal physiologic role of Parkin (and Pink1) may uncover novel treatment strategies for sporadic Parkinson's disease patients with mutation in these genes.\nA cell based qHTS in 1536 well format was developed assess modulation of Parkin expression using a neuronal cell line that stably expresses a stably expresses a luminescent coincidence reporter (FLuc and NLuc reporters) behind the Parkin promoter. The LOPAC library is used to validate the assay for quantitative high-throughput screening. The data herein reports the signal from the FLuc reporter. An increase in this signal = activation of Parkin expression. For this assay , a positive control normalized signal increase corresponding to a high quality qHTS curve class in both luminescent channels is the desired outcome for this assay.\nNIH Chemical Genomics Center [NCGC]\nNIH Molecular Libraries Probe Centers Network [MLPCN]\nAssay Submitter (PI): Richard Youle, National Institute of Neurological Disorders and Strokes (NINDS), NIH\n[1] Narendra, D., et al., Parkin is recruited selectively to impaired mitochondria and promotes their autophagy. J Cell Biol, 2008. 183(5): p. 795-803.\n[2] Suen, D.F., et al., Parkin overexpression selects against a deleterious mtDNA mutation in heteroplasmic cybrid cells. Proc Natl Acad Sci U S A, 2010. […] 11835-40.\n[3] Cheng K, Inglese J. A coincedence reporter-gene system for high-throughput screening. Nat Methods. 2012: 9(10);937\nFive microliters (1,500 cells/well) of the Parkin coincidence reporter cells were seeded to 1536 well assay plates (Greiner Catalog # 789173-F) and incubated at 37 C, 5% CO2 for 24 hours. Compounds (23 nL) were pinned using the Kalypsys robotic system equipped with 1536 pin head adaptor in 7-point dose response. The assay plates were incubated for additional 24 hr at 37 C, 5% CO2 followed by a volume reduction in each well to 2 uL using an automated plate washer/aspirator. Following the volume reduction,2 uL of FLuc detection reagent and plates were incubated for 10 minutes at room temperature. The FLuc luminescence signal was obtained using the PerkinElmer ViewLux plate imager and then 2 uL of NanoLuc detection reagent was added to the plates. After another 10 minute incubation, NanoLuc signal was obtained using the PerkinElmer ViewLux plate imager as before. Data from each channel was normalized to DMSO (neutral control) and the positive control compounds (100%).", "values": [{"smiles": "Cc1cc(N)c2ccccc2[n+]1CCCCCCCCCC[n+]1c(C)cc(N)c2ccccc21", "outcome": "inactive"}, {"smiles": "CC(C)C(=O)c1c(C(C)C)nn2ccccc12", "outcome": "inactive"}, {"smiles": "CC1=C(CC(=O)O)c2cc(F)ccc2/C1=C\\c1ccc(S(C)(=O)=O)cc1", "outcome": "inactive"}, {"smiles": "Nc1ncnc2c1ncn2[C@@H]1O[C@H](CO)[C@@H](O)[C@H]1O", "outcome": "inactive"}, {"smiles": "Nc1cc(=O)[nH]c(N)n1", "outcome": "inactive"}, {"smiles": "CC(CN1c2ccccc2Sc2ccccc21)N(C)C", "note": "(stereo not given)", "outcome": "inactive"}, {"smiles": "NC1CCN(c2cccc(Cl)n2)CC1", "outcome": "inactive"}, {"smiles": "NC(N)=NCCC[C@H](N)C(=O)O", "outcome": "inactive"}, {"smiles": "CN(C)CCCN1c2ccccc2Sc2ccc(Cl)cc21", "outcome": "inactive"}, {"smiles": "COCCOC(=O)C1=C(C)NC(C)=C(C(=O)OC/C=C/c2ccccc2)C1c1cccc([N+](=O)[O-])c1", "note": "(stereo not given)", "outcome": "inactive"}, {"smiles": "OCCN1CCN(CCCN2c3ccccc3Sc3ccc(Cl)cc32)CC1", "outcome": "inactive"}, {"smiles": "O=C1N=C(O)CN1/N=C/c1ccc(-c2ccc([N+](=O)[O-])cc2)o1", "outcome": "inactive"}, {"smiles": "C[C@]12CC[C@@H]3c4ccc(O)cc4CC[C@H]3[C@@H]1CCC2=O", "outcome": "inactive"}, {"smiles": "CNCCCC1c2ccccc2C=Cc2ccccc21", "outcome": "inactive"}, {"smiles": "NC(=O)c1ncn([C@@H]2O[C@H](CO)[C@@H](O)[C@H]2O)n1", "outcome": "inactive"}, {"smiles": "CN(C)CC[C@@H](c1ccc(Cl)cc1)c1ccccn1", "outcome": "inactive"}, {"smiles": "COc1ccc(Cl)cc1C(=O)NCCc1ccc(S(=O)(=O)NC(=O)NC2CCCCC2)cc1", "outcome": "inactive"}, {"smiles": "CNC(=O)Oc1ccc2c(c1)[C@]1(C)CCN(C)[C@@H]1N2C", "outcome": "inactive"}, {"smiles": "CNCCC(Oc1ccc(C(F)(F)F)cc1)c1ccccc1", "note": "(stereo not given)", "outcome": "inactive"}, {"smiles": "CC(C)(C)[C@]1(O)CCN2C[C@H]3c4ccccc4CCc4cccc(c43)[C@@H]2C1", "outcome": "inactive"}, {"smiles": "CSc1ccc2c(c1)C(N1CCN(C)CC1)Cc1ccccc1S2", "note": "(stereo not given)", "outcome": "inactive"}, {"smiles": "C#CCN(C)Cc1ccccc1", "outcome": "inactive"}, {"smiles": "CC(C)(C)c1onc(OCP(=O)(O)O)c1CC(N)C(=O)O", "note": "(stereo not given)", "outcome": "inactive"}, {"smiles": "CCCn1cnc2c1c(=O)n(CCCCC(C)=O)c(=O)n2C", "outcome": "inactive"}, {"smiles": "CCCCCCCCCCCCCCCC(=O)NCCO", "outcome": "inactive"}, {"smiles": "OCc1cc(C(O)CNCCCCCCOCCCCc2ccccc2)ccc1O", "note": "(stereo not given)", "outcome": "inactive"}, {"smiles": "CCN(CC)CCOC(=O)C1(C2CCCCC2)CCCCC1", "outcome": "inactive"}, {"smiles": "CSc1ccc2c(c1)N(CCC1CCCCN1C)c1ccccc1S2", "note": "(stereo not given)", "outcome": "inactive"}, {"smiles": "CN(C)CCC=C1c2ccccc2CCc2ccccc21", "outcome": "inactive"}, {"smiles": "CN(C)CCCN1c2ccccc2CCc2ccccc21", "outcome": "inactive"}, {"smiles": "CCN(CC)CCCC(C)Nc1c2ccc(Cl)cc2nc2ccc(OC)cc12", "note": "(stereo not given)", "outcome": "inactive"}, {"smiles": "CNCC(O)c1ccc(O)c(O)c1", "note": "(stereo not given)", "outcome": "inactive"}, {"smiles": "CCN(CC)CCNC(=O)c1cc(Cl)c(N)cc1OC", "outcome": "inactive"}, {"smiles": "C[C@]12C[C@H](O)[C@H]3[C@@H](CCC4=CC(=O)CC[C@@]43C)[C@@H]1CC[C@@H]2C(=O)CO", "outcome": "inactive"}, {"smiles": "CC(=O)OCC(=O)[C@@]1(O)CC[C@H]2[C@@H]3CCC4=CC(=O)CC[C@]4(C)[C@H]3C(=O)C[C@@]21C", "outcome": "inactive"}, {"smiles": "C=Cc1c(C)c2cc3[nH]c(cc4nc(cc5nc(cc1[nH]2)C(C)=C5CCC(=O)O)C(CCC(=O)O)=C4C)c(C)c3C=C", "outcome": "inactive"}, {"smiles": "CC(C)NC[C@H](O)c1ccc(O)c(O)c1", "outcome": "inactive"}, {"smiles": "CC(CN(C)C)CN1c2ccccc2CCc2ccccc21", "note": "(stereo not given)", "outcome": "inactive"}, {"smiles": "CN1CCN(C2Cc3ccccc3Sc3ccc(Cl)cc32)CC1", "note": "(stereo not given)", "outcome": "inactive"}, {"smiles": "CC1=C(CC(=O)O)c2cc(F)ccc2/C1=C\\c1ccc(S(C)=O)cc1", "note": "(stereo not given)", "outcome": "inactive"}]}]}
